The text below walks through data of PubChem BioAssay (NCATS).

The target of test [1] is Transient receptor potential cation channel subfamily V member 1 (Homo sapiens) (UniProt Q8NER1). Nature of the test: HTS Assay for Compounds that Act as Enhancers of the Vanilloid Receptor 1 (AID 488979). Also: 0% is about no effect. The gist of the method: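 TRPV1-expressing cells loaded with Fluo-8 calcium dye; compounds added and calcium influx read kinetically for 3 min (agonist phase), then capsaicin at EC20 added and read 2 min more for enhancement. Fluorescence ex 480/em 520 nm.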

Test [2] concerns the target Thyrotropin receptor (Homo sapiens) (UniProt P16473). In words: qHTS Assay for Antagonists of the Thyroid Stimulating Hormone Receptor (AID 488980). Also: series mostly up to about 58 µM; 0% is about no effect. The essentials:
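Cells expressing human TSHR (HEK293) are dispensed in HBSS/HEPES containing 70 uM RO 20-1724, compound is added, then TSH at EC80 (4 nM final). Antibody in lysis buffer follows, 30 minutes at room temperature before HTRF detection.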

For test [3], the target named is D(1A) dopamine receptor (Homo sapiens) (UniProt P21728). Nature of the test: HTS Assay for Allosteric Agonists of the Human D1 Dopamine Receptor: Primary Screen for Agonists (AID 488981). Also: potency is read from the fitted curve at half-maximal effect. As to activation: 0% is about no effect. The gist of the method: (§1)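 Tetracycline-induced HEK293 T-REx cells force-coupled to calcium signalling were incubated overnight at 30 C and dye-loaded at room temperature. Calcium flux over 180 s after compound addition flagged agonists; a further 180 s read after EC20 dopamine flagged potentiators.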

Test [4] shares this target. Nature of the test: HTS Assay for Allosteric Agonists of the Human D1 Dopamine Receptor: Primary Screen for Potentiators (AID 488982). Also: potency is read from the fitted curve at half-maximal effect. The gist of the method:
as §1

Test [5] shares this target. In words: HTS Assay for Allosteric Agonists of the Human D1 Dopamine Receptor: Primary Screen for Antagonists (AID 488983).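 Also: calcium flux response to an EC80 dopamine challenge measured with no-wash dye; % is scaled to controls: 0 for no effect and ±100 for the full control effect; nearly all actives have a fitted effect of over 65% in size.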 The gist of the method: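 Calcium flux readout, no-wash dye, inducible HEK293 T-REx D1 line (force-coupled). Compound added after 10 s baseline, 180 s kinetic read; then dopamine at EC80, further 180 s read.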
Test [6] in a line: Validation screen for small molecules that induce genotoxicity in human embryonic kidney (HEK293T) cells expressing luciferase-tagged ELG1 (AID 493106). Also: 0% is about no effect. The gist of the method:
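qHTS format; 2,000 HEK293T ELG1-luc cells/well; 23 nL compound via pin tool; 16 hr, 37 °C/5% CO2; ONE-Glo, 30 min RT; luminescence read.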

In test [7] the target is ATPase family AAA domain-containing protein 5 (Homo sapiens) (UniProt Q96QE3). In words: Validation screen for small molecules that inhibit ELG1-dependent DNA repair in human embryonic kidney (HEK293T) cells expressing luciferase-tagged ELG1 (AID 493107).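 Also: cells co-treated with the DNA-damaging agent 5-fluorouridine alongside compound; series mostly up to about 46 µM; % is scaled to controls: 0 for no effect and ±100 for the full control effect; inhibitors lower the ELG1-luciferase luminescence signal; nearly all actives have a fitted effect of over 70% in size.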 The gist of the method:
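ELG1-luciferase HEK293T reporter; 5-fluorouridine + compound/DMSO, 16 hr, 37 °C, 5% CO2; ONE-Glo 30 min RT; luminescence read, qHTS format.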

Test [8] deals with Thyrotropin-releasing hormone receptor (Homo sapiens) (UniProt P34981). In words: qHTS for Small Molecule Agonists and Allosteric Enhancers of Human TRH Receptor: Validation Screen for Agonists (AID 493127;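 active = calcium activation more than 3 SD above the typical response in the agonist read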;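 also: intracellular calcium rise by fluo-8 fluorescence before TRH EC20 addition; 0% is about no effect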). The following applies: TRH receptor agonist cell assay; at 2 µM; stronger effect = higher value. The gist of the method:
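Read-out: intracellular calcium release measured kinetically by FDSS (fluo-8, ex 480/em 530 nm), 1 reading/s after a 10-cycle baseline. TRHR cells, 2000/well, cultured 18 h at 33.5C, dye-loaded at room temp. Compound-evoked positive calcium signal flags agonists.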
For orientation: Quantitative high-throughput screening tests each substance at several concentrations.

Test [9] in a line: Nrf2 qHTS screen for inhibitors: Validation (AID 493153; active = well fitted inhibition curve with a large enough effect in the main read-out, with a control signal flat, not every such curve was filed as active). The note with it: Potency: luciferase luminescence; viability change: measured here: cytotoxicity max response. The essentials:
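Concentration-response test in A549 ARE_Fluc reporter cells (5% FBS OPTI-MEM), compound exposure 18-24 h at 37°C, 5% CO2. Cell viability measured first by CellTiter-Fluor fluorescence; ARE-driven luciferase luminescence then measured as Nrf2 activity.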

Test [10] is described as follows: qHTS for Inhibitors of Cell Surface uPA Generation: Validation Assay (AID 493164).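 Also: RAW 264.7 macrophage cells exposed to compound for 18 h; 0% is about no effect.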 The essentials: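 Compounds are titrated over seven points (2.45 nM–38.3 uM final) onto pre-plated RAW 264.7 cells and incubated for 18 h. Retained intracellular ATP, measured with ATP-Lite, indicates blocked lethal factor entry.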
The nature of test [11]: Validation screen for small molecules that induce DNA re-replication in SW480 colon adenocarcinoma cells (AID 504364). Also: 0% is about no effect. The essentials: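 Read-out: total Hoechst intensity of nuclei by fluorescence scanning imager; hits raise the fraction of nuclei with elevated DNA content. Cells received compound for 48 hr at 37 C before a 40 min stain.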
The target in test [12] is Peptidyl-prolyl cis-trans isomerase NIMA-interacting 1 (Homo sapiens) (UniProt Q13526). In words: qHTS Validation Assay to Find Inhibitors of Pin1 (AID 504536; active = well fitted inhibition curve with a large enough effect in the polarisation, with a control signal flat, not every such curve was filed as active; the % refers to the polarisation;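 also: 0% = full Pin1 enzyme wells and -100% = no-enzyme wells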). The gist of the method: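 Fluorescence polarization competition: compounds (titration) displace HiFluor-488-labeled Pin1-1b peptide from Pin1 (0.3 uM final) in pH 7.5 HEPES buffer with DTT, 10 min at room temperature; %Activity normalized to no-enzyme wells, curves fitted.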

Test [13] concerns the target Phosphoglycerate kinase, glycosomal (Trypanosoma brucei brucei) (UniProt P07378). In words: qHTS Validation Assay to Find Inhibitors of Phosphoglycerate Kinase (AID 504547). Also: potency is read from the fitted curve at half-maximal effect. The essentials:
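In TEA buffer (100mM, pH 7.6) containing 5mM MgCl2 and 0.01% Tween-20, the GAPDH-coupled PGK reaction proceeded for 60 minutes at room temperature before a single luminescence reading using Kinase-Glo Plus.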

Test [14] has as its target phosphoglycerate mutase (Leishmania major) (UniProt Q4Q090). Nature of the test: qHTS Validation Assay to Find Inhibitors of Phosphoglycerate Mutase (AID 504548).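 Also: end-point luminescence from Kinase-GloPlus after the PGAM reaction; series mostly up to about 58 µM; % is scaled to controls: 0 for no effect and ±100 for the full control effect.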 The following applies: Potency: inhibition qHTS. The gist of the method:
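L. major PGAM (1.25nM final) was added to substrate buffer and pinned compound, incubated 45 minutes at room temperature, then Kinase-GloPlus added; luminescence read after 10 minutes. Buffer: 100 mM TEA pH 7.6, 5 mM MgCl2, 0.01% Tween-20.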

A short description of test [15]: qHTS for Inhibitors of ATXN expression: Validation of Cytotoxic Assay (AID 588349). Also: % is scaled to controls: 0 for no effect and ±100 for the full control effect. The gist of the method: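 Cytotoxicity counter-screen: HEK293 cells exposed to compound titrations, 72 hr, 37 degrees C. Read-out is intracellular ATP (CellTiter Glo luminescence) as a viability measure.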
A short description of test [16]: qHTS for Inhibitors of ATXN expression: Validation (AID 588378). Also: series mostly up to about 57 µM; % is scaled to controls: 0 for no effect and ±100 for the full control effect; nearly all actives have a fitted effect of over 75% in size. The gist of the method: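 Validation of ATXN2 expression inhibitors uses a cell-based luciferase fusion reporter in HEK293 cells, with 24 h compound exposure and paired viability (fluorescence) and reporter (luminescence) end-point reads.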
Test [17] has as its target Galactokinase (Homo sapiens) (UniProt P51570). In words: qHTS Validation Assay for Inhibitors of Human Galactokinase (GALK) (AID 493189). Also: 0% is about no effect. The essentials: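 Compounds were pin-transferred into ATP buffer, then GALK-galactose mix was added (final 5 nM enzyme, 100 uM galactose, 35 uM ATP). After 1 h at room temperature, remaining ATP was measured luminescently.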
For test [18], the target named is Ubiquitin carboxyl-terminal hydrolase 1 (Homo sapiens) (UniProt O94782). Nature of the test: Inhibitors of USP1/UAF1: Pilot qHTS (AID 504865). Also: nearly all actives have a fitted effect of over 35% in size. Also: potency is read from the fitted curve at half-maximal effect. The gist of the method:
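Kinetic fluorescence assay: 1nM USP1/UAF1, 15 min compound preincubation, then 150nM Ub-Rho; 480/540 nm.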

Results filed as inconclusive are left out. Activity calls are given as the source filed them. Unless noted, calls follow the shape of the dose curve; as a rule, active = well fitted curve in the direction sought with a large enough effect; inconclusive = small, poorly fitted or top-dose-only effect, or another doubt; inactive = no such curve, though single readings can be large; an effect the other way counts as inactive or inconclusive.

Phosphoglycerate kinase, glycosomal (Trypanosoma brucei brucei), sequence (P07378 whole entry, looked up): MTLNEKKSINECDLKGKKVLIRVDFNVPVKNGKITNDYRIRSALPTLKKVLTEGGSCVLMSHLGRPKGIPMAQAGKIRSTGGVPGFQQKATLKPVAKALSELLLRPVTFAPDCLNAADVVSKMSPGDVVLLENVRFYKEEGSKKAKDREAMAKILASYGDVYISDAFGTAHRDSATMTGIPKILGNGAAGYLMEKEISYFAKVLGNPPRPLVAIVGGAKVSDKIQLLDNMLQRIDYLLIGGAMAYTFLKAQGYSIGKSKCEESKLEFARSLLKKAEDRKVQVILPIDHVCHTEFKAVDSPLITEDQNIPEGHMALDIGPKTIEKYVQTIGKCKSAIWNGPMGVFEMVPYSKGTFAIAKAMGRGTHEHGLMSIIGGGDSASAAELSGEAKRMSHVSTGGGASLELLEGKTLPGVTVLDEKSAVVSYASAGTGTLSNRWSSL
Peptidyl-prolyl cis-trans isomerase NIMA-interacting 1 (Homo sapiens), sequence (Q13526 whole entry, looked up): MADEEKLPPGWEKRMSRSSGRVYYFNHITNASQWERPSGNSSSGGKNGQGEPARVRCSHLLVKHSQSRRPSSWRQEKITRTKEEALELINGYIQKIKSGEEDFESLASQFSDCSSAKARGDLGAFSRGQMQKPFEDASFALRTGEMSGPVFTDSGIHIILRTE
D(1A) dopamine receptor (Homo sapiens), sequence (P21728 whole entry, looked up): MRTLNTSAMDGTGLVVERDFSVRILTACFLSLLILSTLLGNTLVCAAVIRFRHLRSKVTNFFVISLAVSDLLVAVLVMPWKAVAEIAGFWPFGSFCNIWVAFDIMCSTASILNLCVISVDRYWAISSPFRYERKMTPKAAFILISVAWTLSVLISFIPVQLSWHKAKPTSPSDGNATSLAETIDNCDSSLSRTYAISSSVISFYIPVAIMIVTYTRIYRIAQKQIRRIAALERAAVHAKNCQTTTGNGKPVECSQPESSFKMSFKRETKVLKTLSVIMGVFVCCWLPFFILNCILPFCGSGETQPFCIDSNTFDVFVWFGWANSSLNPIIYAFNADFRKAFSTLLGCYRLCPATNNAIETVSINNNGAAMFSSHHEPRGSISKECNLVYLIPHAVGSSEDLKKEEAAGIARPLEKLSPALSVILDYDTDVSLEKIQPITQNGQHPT
Transient receptor potential cation channel subfamily V member 1 (Homo sapiens), sequence (Q8NER1 whole entry, looked up): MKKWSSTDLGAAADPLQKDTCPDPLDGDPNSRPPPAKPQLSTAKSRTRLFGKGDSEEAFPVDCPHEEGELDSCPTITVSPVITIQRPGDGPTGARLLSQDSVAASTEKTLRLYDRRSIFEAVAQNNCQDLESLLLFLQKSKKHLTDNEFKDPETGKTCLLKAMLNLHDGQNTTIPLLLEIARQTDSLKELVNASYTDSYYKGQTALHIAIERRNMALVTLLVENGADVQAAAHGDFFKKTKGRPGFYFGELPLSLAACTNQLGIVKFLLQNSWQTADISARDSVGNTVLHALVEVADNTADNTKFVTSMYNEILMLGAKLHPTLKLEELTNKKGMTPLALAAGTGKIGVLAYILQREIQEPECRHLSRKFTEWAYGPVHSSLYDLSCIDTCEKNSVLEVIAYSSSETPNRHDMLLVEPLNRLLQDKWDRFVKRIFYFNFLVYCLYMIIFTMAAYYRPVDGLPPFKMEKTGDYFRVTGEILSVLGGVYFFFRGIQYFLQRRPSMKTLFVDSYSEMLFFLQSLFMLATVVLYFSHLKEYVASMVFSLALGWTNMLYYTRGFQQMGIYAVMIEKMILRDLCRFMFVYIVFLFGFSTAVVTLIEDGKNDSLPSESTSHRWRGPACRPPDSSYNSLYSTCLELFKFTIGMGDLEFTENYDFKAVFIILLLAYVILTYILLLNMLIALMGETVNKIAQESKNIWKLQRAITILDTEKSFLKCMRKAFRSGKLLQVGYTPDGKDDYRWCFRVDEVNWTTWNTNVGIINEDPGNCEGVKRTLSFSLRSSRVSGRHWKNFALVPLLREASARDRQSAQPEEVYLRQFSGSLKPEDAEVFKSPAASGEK
ATPase family AAA domain-containing protein 5 (Homo sapiens), sequence (Q96QE3 whole entry, looked up, the tested form may be a part): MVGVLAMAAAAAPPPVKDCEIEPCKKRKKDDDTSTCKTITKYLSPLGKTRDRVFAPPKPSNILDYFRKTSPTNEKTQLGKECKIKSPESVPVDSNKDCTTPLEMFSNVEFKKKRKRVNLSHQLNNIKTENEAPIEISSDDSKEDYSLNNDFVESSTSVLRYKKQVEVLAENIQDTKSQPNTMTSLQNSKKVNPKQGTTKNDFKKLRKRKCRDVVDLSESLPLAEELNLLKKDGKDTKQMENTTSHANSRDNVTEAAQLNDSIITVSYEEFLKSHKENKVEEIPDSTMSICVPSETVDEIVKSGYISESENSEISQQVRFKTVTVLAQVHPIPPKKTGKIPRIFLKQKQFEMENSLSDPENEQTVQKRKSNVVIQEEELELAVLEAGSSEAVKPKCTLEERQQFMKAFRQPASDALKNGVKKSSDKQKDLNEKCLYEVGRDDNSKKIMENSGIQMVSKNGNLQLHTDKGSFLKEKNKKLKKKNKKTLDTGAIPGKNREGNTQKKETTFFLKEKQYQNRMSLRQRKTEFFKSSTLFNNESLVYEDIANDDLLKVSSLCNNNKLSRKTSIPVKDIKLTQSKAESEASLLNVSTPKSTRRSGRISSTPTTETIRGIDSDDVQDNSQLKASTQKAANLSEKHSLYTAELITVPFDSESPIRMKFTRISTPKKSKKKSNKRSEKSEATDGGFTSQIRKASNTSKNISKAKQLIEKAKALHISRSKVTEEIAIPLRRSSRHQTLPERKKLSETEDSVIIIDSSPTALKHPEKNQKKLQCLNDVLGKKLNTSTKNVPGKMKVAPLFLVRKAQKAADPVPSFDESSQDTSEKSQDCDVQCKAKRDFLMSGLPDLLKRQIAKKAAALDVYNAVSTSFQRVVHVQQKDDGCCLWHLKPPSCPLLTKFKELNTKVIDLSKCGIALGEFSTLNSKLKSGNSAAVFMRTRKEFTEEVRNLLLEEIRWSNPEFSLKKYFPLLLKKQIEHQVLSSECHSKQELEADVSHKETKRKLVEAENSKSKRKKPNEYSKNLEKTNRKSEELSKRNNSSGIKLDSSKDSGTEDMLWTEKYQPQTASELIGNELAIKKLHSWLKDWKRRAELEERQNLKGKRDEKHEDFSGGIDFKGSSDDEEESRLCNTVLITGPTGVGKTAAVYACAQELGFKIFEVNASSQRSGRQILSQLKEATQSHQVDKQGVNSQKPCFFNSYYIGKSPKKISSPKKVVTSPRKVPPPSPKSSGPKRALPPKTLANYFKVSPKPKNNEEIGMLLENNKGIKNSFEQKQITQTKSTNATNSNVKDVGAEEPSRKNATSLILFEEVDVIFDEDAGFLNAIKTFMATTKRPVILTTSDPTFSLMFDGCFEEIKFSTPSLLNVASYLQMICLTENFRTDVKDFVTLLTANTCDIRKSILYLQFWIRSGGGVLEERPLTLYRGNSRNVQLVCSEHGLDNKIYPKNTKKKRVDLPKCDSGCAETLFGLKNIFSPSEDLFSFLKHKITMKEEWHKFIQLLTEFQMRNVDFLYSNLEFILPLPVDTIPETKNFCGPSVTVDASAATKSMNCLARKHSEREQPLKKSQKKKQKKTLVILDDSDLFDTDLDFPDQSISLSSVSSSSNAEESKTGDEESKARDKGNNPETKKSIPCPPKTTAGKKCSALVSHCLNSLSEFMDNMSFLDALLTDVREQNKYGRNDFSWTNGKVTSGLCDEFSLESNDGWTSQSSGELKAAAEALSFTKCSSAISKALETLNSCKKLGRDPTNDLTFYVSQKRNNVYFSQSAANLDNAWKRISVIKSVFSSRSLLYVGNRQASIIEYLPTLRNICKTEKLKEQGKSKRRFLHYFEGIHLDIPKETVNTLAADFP
Ubiquitin carboxyl-terminal hydrolase 1 (Homo sapiens), sequence (O94782 whole entry, looked up): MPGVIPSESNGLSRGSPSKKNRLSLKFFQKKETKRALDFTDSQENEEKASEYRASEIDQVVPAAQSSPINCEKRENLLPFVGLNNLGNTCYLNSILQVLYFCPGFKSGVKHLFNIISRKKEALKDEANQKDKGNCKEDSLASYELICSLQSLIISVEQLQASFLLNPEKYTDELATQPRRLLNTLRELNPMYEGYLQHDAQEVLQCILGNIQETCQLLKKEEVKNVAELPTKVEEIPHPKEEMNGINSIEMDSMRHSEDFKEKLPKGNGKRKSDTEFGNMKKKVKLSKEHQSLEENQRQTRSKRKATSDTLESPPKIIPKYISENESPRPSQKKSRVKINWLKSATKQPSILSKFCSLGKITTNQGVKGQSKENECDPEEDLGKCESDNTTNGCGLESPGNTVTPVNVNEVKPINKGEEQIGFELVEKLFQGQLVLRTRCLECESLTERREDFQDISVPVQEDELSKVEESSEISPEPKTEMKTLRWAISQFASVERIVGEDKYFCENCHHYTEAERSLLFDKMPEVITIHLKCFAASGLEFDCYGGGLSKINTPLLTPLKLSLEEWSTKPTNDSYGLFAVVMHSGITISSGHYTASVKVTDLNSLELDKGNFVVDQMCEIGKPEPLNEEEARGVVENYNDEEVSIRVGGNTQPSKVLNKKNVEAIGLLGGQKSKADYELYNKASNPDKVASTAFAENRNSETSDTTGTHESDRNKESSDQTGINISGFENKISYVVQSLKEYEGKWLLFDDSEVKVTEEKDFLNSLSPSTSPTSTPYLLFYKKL
phosphoglycerate mutase (Leishmania major), sequence (Q4Q090 1-553): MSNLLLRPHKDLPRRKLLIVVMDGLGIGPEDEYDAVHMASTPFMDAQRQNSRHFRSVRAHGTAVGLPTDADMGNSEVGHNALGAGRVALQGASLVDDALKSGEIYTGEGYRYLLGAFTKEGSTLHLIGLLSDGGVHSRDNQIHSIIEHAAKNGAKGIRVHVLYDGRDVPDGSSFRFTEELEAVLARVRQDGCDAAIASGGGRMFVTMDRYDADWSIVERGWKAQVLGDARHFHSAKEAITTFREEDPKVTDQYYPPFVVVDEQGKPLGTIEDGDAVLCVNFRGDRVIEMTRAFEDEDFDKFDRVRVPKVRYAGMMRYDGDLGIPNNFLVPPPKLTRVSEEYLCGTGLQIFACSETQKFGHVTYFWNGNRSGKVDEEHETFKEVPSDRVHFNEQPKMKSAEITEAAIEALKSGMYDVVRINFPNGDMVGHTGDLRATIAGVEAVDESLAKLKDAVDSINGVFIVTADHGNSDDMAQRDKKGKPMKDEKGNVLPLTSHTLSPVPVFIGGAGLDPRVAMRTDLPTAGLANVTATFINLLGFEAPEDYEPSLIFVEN

Regarding `C=CC[C@H](N)C(=O)O`, the result in test [1], in [2] and in test [10] was inactive. The Potency result in [3], in test [4], in [5], in test [6], in test [7] and in test [9] was “inactive” each time. For the same compound, the Potency entry in [11], in [12], in [13], in test [14], in [15] and in [16] was “inactive” throughout. Also, the activation in test [8] was -3.19% (inactive). Besides, the viability change in test [9] is -2.69%.
Turning to `NC/C=C\C(=O)O`, the outcome in test [1], in test [2] and in test [10] was inactive. For the same compound, the Potency result in test [3], in test [4], in test [5], in test [6], in test [7] and in test [9] was “inactive” in each case. Also, the Potency entry in test [17], in test [12], in test [13], in test [14], in test [18] and in test [15] was “inactive” each time. In addition, the Potency entry in test [16] was “inactive”. In addition, in test [8], the activation was 0.75% (inactive). Besides, the viability change in test [9] was -0.476%.
On to `CCCCOc1cc(CC2CNC(=O)N2)ccc1OC` (configuration not stated), for which the result in [1] and in test [2] was inactive. Besides, the Potency entry in [3], in test [4], in test [5], in [6], in test [7] and in [9] was “inactive” throughout. Besides, the Potency result in test [17], in test [12], in test [13], in test [14], in test [18] and in test [15] was “inactive” in each case. For the same compound, the Potency entry in test [16] is “inactive”. Also, the activation in test [8] is 0.75% (inactive). In [9], the viability change turned out to be 4.87%.
Turning to `O=c1[nH]ccc2c(O)cccc12`, the outcome in test [1], in test [2] and in test [10] was inactive. The Potency entry in test [3], in test [4], in [5], in [6], in test [7] and in test [9] was “inactive” each time. The Potency result in [17], in test [11], in test [13], in test [14], in [18] and in test [15] was “inactive” each time. The Potency entry in test [16] was “inactive”. Moreover, in test [8], the activation is 1.12% (inactive). In test [9], the viability change was -2.46%.
`CC(=O)N[C@@H](Cc1c[nH]c2ccccc12)C(=O)OCc1cc(C(F)(F)F)cc(C(F)(F)F)c1`: the outcome in test [1], in test [2] and in [10] was inactive. For the same compound, the Potency result in test [3], in test [4], in [5], in test [6], in test [7] and in test [9] was “inactive” each time. Also, the Potency result in [17], in [12], in test [13], in [14], in test [15] and in test [16] was “inactive” throughout. The activation in [8] is 2.62% (inactive). Besides, in test [9], the viability change was 0.548%. In test [18], the Potency was 20 µM (active).
Regarding `COc1cc(/C=C(\C#N)C(=O)c2ccc(O)c(O)c2)cc(I)c1O`, the outcome in test [1], in [2] and in [10] was inactive. For the same compound, the Potency is 14.1 µM (active) in [3], 3.66 µM (active) in [4], 2.13 µM (active) in [13] and 50.1 µM (active) in test [18]. Also, the Potency entry in test [5], in [6], in test [7], in [9], in [11] and in test [14] was “inactive” throughout. The Potency result in test [16] was “inactive”. The activation in test [8] was 53.1% (active). The viability change in [9] was -22%.
As for `CN[C@H](CC(=O)O)C(=O)O`, the outcome in [1] and in test [2] was inactive. In addition, the Potency entry in [3], in test [4], in test [5], in test [6], in test [7] and in [9] was “inactive” throughout. Moreover, the Potency result in test [17], in [11], in test [12], in test [13], in [18] and in test [15] was “inactive” each time. The Potency result in test [16] is “inactive”. Besides, the activation in test [8] was 1% (inactive). The viability change in [9] was -4.15%.
Turning to `COc1ccc2c(c1)c(CC(=O)O)c(C)n2C(=O)c1ccccc1`, the outcome in test [1] and in test [2] was inactive. Moreover, the Potency result in [3], in test [4], in test [5], in test [6], in [7] and in test [17] was “inactive” each time. Also, the Potency result in test [11], in test [12], in [13], in [14], in test [18] and in test [15] was “inactive” throughout. In addition, the Potency entry in test [16] is “inactive”. Besides, the activation in test [8] is 0.812% (inactive).
